Many of the other results were omitted from the sample, so hits are more common in it than they were.
CD40 NFkB inh – CD40 pathway inhibition in BL2 cells. 0.94% of 83,000 active. BL2 NF-kB luciferase reporter, CD40L-induced, 4 h. inhibition, % at 10 µM;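 active = mean inhibition of at least 50% with a set share of replicates also reaching that level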
Hits are given with their value; [ ] = another dose, or the depositor's remark.

COc1ccc(C[C@@H]2CCc3cnnn3COC[C@H](CC(C)C)NC2=O)cc1 was read as CD40 NFkB inh inactive.
O=C(CN1CCOCC1)N[C@H]1CC[C@@H](CCn2cc(C3CCCC3)nn2)O[C@@H]1CO was read as CD40 NFkB inh inactive.
`O=C(Nc1ccccc1F)N1CCCCN2[C@@H](CO)[C@H](c3ccc(C#Cc4ccccc4)cc3)[C@@H]2C1` gave CD40 NFkB inh inactive.
`N#C[C@@H]1[C@@H](c2ccccc2C2=CCCCC2)[C@H](CO)N1S(=O)(=O)c1ccccc1` gave CD40 NFkB inh inactive.
Screening CO[C@H](CN(C)S(=O)(=O)c1cn(C)cn1)[C@H](C)CN(C(=O)Nc1ccc(C(F)(F)F)cc1)[C@H](C)CO returned CD40 NFkB inh inactive.
For O=C(C[C@H]1C[C@H]2c3cc(NC(=O)Cc4ccncc4)ccc3O[C@H]2[C@H](CO)O1)NCc1ccc(-c2ccccc2)cc1 the results were CD40 NFkB inh inactive.
`Cc1cc(Br)ccc1SCC(=O)Nc1cccnc1` gave CD40 NFkB inh inactive.
Screening COc1ccc(C(=O)O/N=C2\C(=O)N(C)c3ccccc32)cc1 returned CD40 NFkB inh 60.
Screening CC=Cc1ccc2n(c1=O)C[C@H]1[C@H](CO)[C@@H](C(=O)NCCCN(C)C)[C@@H]2N1C(=O)c1ccccc1 (mixture of isomers) returned CD40 NFkB inh inactive.
Screening Cc1[nH]c2ccccc2c1C1=CC(=O)C=CC1=O returned CD40 NFkB inh 91.
O=C1Nc2ccccc2CCc2ccccc21 was read as CD40 NFkB inh inactive.
For CCOC(=O)c1c(SCCN2CCCC2)n(-c2ccccc2)c(=S)n(-c2ccccc2)c1=O the results were CD40 NFkB inh 51.3.
For COc1ccc(-c2ccc3n(c2=O)C[C@H]2[C@H](CO)[C@@H](C(=O)NCC4CC4)[C@@H]3N2S(C)(=O)=O)cc1 the results were CD40 NFkB inh inactive.
CN(C)CC(=O)N1[C@H](CO)[C@H](c2ccc(C#CC3CCCCC3)cc2)[C@@H]1C#N was read as CD40 NFkB inh inactive.
O=C(c1cc(-c2ccc(O)cc2)on1)N1CCCCCC1 was read as CD40 NFkB inh inactive.
Screening COc1ccc2c3c(n(C)c2c1)[C@@H](CO)N(Cc1ccccc1OC)CC31CCN(CC2CC2)CC1 returned CD40 NFkB inh inactive.
`CC(C)NC(=O)N1[C@@H](C#N)[C@H](c2ccc(C#CC3CCCC3)cc2)[C@@H]1CO` gave CD40 NFkB inh inactive.
`Cc1ccc(C)c(C(=O)NCCN(C)C)c1` gave CD40 NFkB inh inactive.
Screening COc1ccc(C#Cc2ccc([C@H]3[C@@H](CO)N4CCCCN(C)C[C@@H]34)cc2)cc1 returned CD40 NFkB inh active[25 µM].
COc1ccc(OC)c2sc(N(CCCN(C)C)C(=O)CCS(=O)(=O)c3ccccc3)nc12 was read as CD40 NFkB inh 81.2.
CC(=O)Nc1ccc2c(c1)C(=O)N(C)C[C@@H](C)[C@@H](CN(C)C(=O)OC(C)(C)C)O2 was read as CD40 NFkB inh inactive.
For Cn1ccc2cc3c(cc21)CCN3C(=O)Nc1cccnc1 the results were CD40 NFkB inh active[25 µM].
O=C(O)c1ccc2c3c(cccc13)C(=O)N(c1cccc3ccccc13)C2=O was read as CD40 NFkB inh inactive.
CC(=O)NC[C@H]1[C@H](c2ccc(-c3ccccc3F)cc2)[C@@H](CO)N1C(=O)C1CC1 was read as CD40 NFkB inh inactive.
COc1ccc(NC(=O)N(C)C[C@@H]2OCCCC[C@@H](C)Oc3ccc(NC(=O)Nc4ccccc4)cc3C(=O)N([C@H](C)CO)C[C@H]2C)cc1 was read as CD40 NFkB inh inactive.
COCC(=O)N1[C@H](C#N)[C@@H](c2ccccc2-c2cccc(F)c2)[C@H]1CO was read as CD40 NFkB inh inactive.
`O=C(CC1CC1)N1CC[C@H]2[C@H](CO)Nc3ccc(-c4ccc(F)cc4)cc3[C@H]21` gave CD40 NFkB inh inactive.
CCCN1C[C@H](C)[C@H](OC)CN(C)C(=O)c2cc(NC(=O)C3CCC3)ccc2OC[C@@H]1C was read as CD40 NFkB inh inactive.
NS(=O)(=O)c1ccc(Cl)c(S(N)(=O)=O)c1 was read as CD40 NFkB inh inactive.
Screening CCN(CC)S(=O)(=O)c1cccc(C(=O)N/N=C2\CC(=O)CC(C)(C)C2)c1 returned CD40 NFkB inh inactive.
`COc1ccc(C(=O)ON=C2CCN(C)CC2)cc1` gave CD40 NFkB inh inactive.
`Cn1cnnc1SCc1ccc(F)c2ccccc12` gave CD40 NFkB inh inactive.
For Cc1ccnc(NC(=O)c2ccc(OCC3CCCO3)cc2)c1 (stereo unspecified) the results were CD40 NFkB inh 87.
c1ccc(N2CCN(c3nc4cc5c(cc4s3)OCCO5)CC2)cc1 was read as CD40 NFkB inh inactive.
Screening O=C(COC(=O)c1ccc(OC(F)F)cc1)Nc1ccc2c(c1)OCCO2 returned CD40 NFkB inh inactive.
C[n+]1c2n(c3ccccc31)N=C(c1ccccc1)CS2 was read as CD40 NFkB inh inactive.
`COc1ccc2c3c([nH]c2c1)[C@@H](CO)N(C(=O)Nc1ccc(F)cc1)CC31CCN(C(=O)Cc2ccncc2)CC1` gave CD40 NFkB inh inactive.
Screening COC(=O)C[C@H]1C[C@H]2c3cc(NS(C)(=O)=O)ccc3O[C@H]2[C@H](CO)O1 returned CD40 NFkB inh inactive.
Screening COc1ccc(CN(C)C[C@H]2Oc3c(NS(=O)(=O)c4cccs4)cccc3C(=O)N([C@@H](C)CO)C[C@@H]2C)cc1 returned CD40 NFkB inh inactive.
For CN(C)S(=O)(=O)c1ccc(NC=O)cc1 the results were CD40 NFkB inh 27.
Screening COc1ccc(S(=O)(=O)NCC(=O)N(CC(=O)NC(C)(C)C)Cc2cccs2)cc1 returned CD40 NFkB inh inactive.
Screening COCC(=O)N1[C@@H]2c3ccc(-c4ccccc4)c(=O)n3C[C@H]1[C@H](CO)[C@H]2C(=O)NCc1ccccn1 returned CD40 NFkB inh inactive.
Screening CC(C)NC[C@@H]1[C@@H](c2ccc(C3=CCCCC3)cc2)[C@@H](CO)N1C(=O)CC1CC1 returned CD40 NFkB inh inactive.
For C[C@H]1CN([C@@H](C)CO)C(=O)c2c(c3ccccc3n2C)-c2ccccc2CO[C@H]1CN(C)S(=O)(=O)c1ccccc1 the results were CD40 NFkB inh inactive.
For CN(C)C(=O)[C@@H]1[C@@H](CO)[C@@H]2Cn3c(ccc(/C=C/c4ccccc4)c3=O)[C@@H]2N1C(=O)c1cccnc1 the results were CD40 NFkB inh inactive.
`COc1ccc(C#Cc2ccc([C@@H]3[C@H](CO)N4CCCCN(C)C[C@@H]34)cc2)cc1` gave CD40 NFkB inh inactive.
CN(C)C(=O)c1ccc(-c2ccc3c(c2)[C@@H]2[C@@H](CCN2S(=O)(=O)c2cn(C)cn2)[C@H](CO)N3)cc1 was read as CD40 NFkB inh inactive.
COc1ccc(Br)c(C(=O)NCCC(C)C)c1 was read as CD40 NFkB inh inactive.
O=C1CNC[C@@H]2[C@H](c3ccc(C#Cc4cccnc4)cc3)[C@@H](CO)N12 was read as CD40 NFkB inh inactive.
O=C(CN1CCOCC1)NCC[C@H]1CC[C@H](NS(=O)(=O)c2ccc(F)cc2)[C@H](CO)O1 was read as CD40 NFkB inh inactive.
For NCC(O)COCCC12CC3CC(CC(C3)C1)C2 (stereo unspecified) the results were CD40 NFkB inh inactive.
For N=C(N)c1ccc(OCCCCCOc2ccc(C(=N)N)cc2)cc1 the results were CD40 NFkB inh 62.
Screening C[C@@H]1CN([C@@H](C)CO)C(=O)c2cc(-c3ccc(C#N)cc3)cnc2O[C@H]1CN(C)Cc1cccnc1 returned CD40 NFkB inh inactive.
`CCN(CC)CCCNc1nc2ccccc2c2[nH]c3ccc(OC)cc3c12` gave CD40 NFkB inh 103.
For C[C@@H]1CN([C@@H](C)CO)C(=O)CCCn2nncc2CO[C@@H]1CN(C)Cc1cccnc1 the results were CD40 NFkB inh inactive.
`COc1cccc(CNC(=O)C[C@@H]2CC[C@@H]3[C@@H](COc4ccc(NS(=O)(=O)c5ccccc5F)cc4C(=O)N3C)O2)c1` gave CD40 NFkB inh inactive.
